Assay results as given in PubChem BioAssay (NCATS).
Inconclusive results are not listed. Values without a mark were called inactive. Calls of active or inactive are those of the source. The call rests on the fitted dose curve; in most records, active means well fitted inhibition curve with a large enough effect; inconclusive means small, poorly fitted or top-dose-only effect; inactive means flat fitted curve, though single readings scatter.

test system: HEK293; experiment: Cytotoxic Profiling of Annotated Libraries Using Quantitative High-Throughput Screening (AID 1296008); conditions: Five cell lines viability, CellTiter-Glo ATP luminescence, 48-72 h; max response: active compounds read low; further: nearly all actives have a fitted effect of over 60% in size
How it was run: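 Cytotoxicity was measured as CellTiter-Glo ATP luminescence, read after 10 min at room temperature. Compound treatment of the cells lasted 48 or 72 hr at 37 degrees Celsius in a qHTS format.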
On the % scale 0 is the no-effect control and ±100 the full control effect; potency means the concentration at half of the fitted maximal effect.

Compound	max response [%]	Potency
CC1(C)CC[C@]2(C(=O)O[C@@H]3O[C@H](CO)[C@@H](O)[C@H](O)[C@H]3O)CC[C@]3(C)C(=CCC4[C@@]5(C)CC[C@H](O[C@H]6O[C@H](CO)[C@@H](O)[C@H](O[C@@H]7O[C@H](CO)[C@@H](O)[C@H](O)[C@H]7O)[C@H]6O)C(C)(C)C5CC[C@]43C)[C@@H]2C1 (some centres undefined)	-4.45	
COC(=O)[C@H](Cc1cccc(C(=N)N)c1)[C@@H](C)NC(=O)c1ccc(-c2cc[n+]([O-])cc2)cc1	3.53	
C[C@@H]1CC[C@]2(C(=O)O[C@@H]3O[C@H](CO[C@@H]4O[C@H](CO)[C@@H](O)[C@H](O)[C@H]4O)[C@@H](O)[C@H](O)[C@H]3O)CC[C@]3(C)C(=CCC4[C@@]5(C)CC[C@H](O)[C@](C)(C(=O)O)C5CC[C@]43C)[C@@H]2[C@]1(C)O (some centres undefined)	3.94	
O=C(OC[C@H]1O[C@H](O[C@]2(CO)O[C@H](CO)[C@@H](O)[C@@H]2O)[C@H](O)[C@@H](O)[C@@H]1O)c1ccc(O)cc1	1.1	
CC12CC34CC(O)C5C(CO)(CO)CC(=O)CC5(C)C3CC1C2C4 (centres undefined)	-0.711	
CC(C)[C@](O)(c1ccc2cc(OC(F)F)c(OC(F)F)cc2c1)c1cn[nH]n1	-21.3	
O=C(CCCCC1CCCCC1)N1CCC(c2cnc[nH]2)CC1		5.8 µM (active)
CNC(C)C(=O)NC(C(=O)N1CCCC1C(=O)Nc1cccc2ncccc12)C(C)C (centres undefined)	4.04	
C=C1CC[C@@]2(OC1)O[C@H]1CC3[C@@H]4CC=C5C[C@H](O[C@H]6OC[C@@H](O)C(O)[C@@H]6O[C@@H]6O[C@@H](C)[C@H](O)[C@@H](O[C@@H]7O[C@H](CO)[C@@H](O)[C@H](O)[C@H]7O)[C@H]6O)C[C@@H](O)[C@]5(C)C4CC[C@]3(C)[C@H]1[C@@H]2C (some centres undefined)	-14.3	
Cc1c(C)c(NCC(=O)N(C)C2CCN(Cc3ccc(C(N)=O)cc3)CC2)c(C)c(C)c1N	-11.3	
CC1CCC2(C(=O)O)CCC3(C)C(=CCC4C5(C)CCC(O)C(C)(C(=O)O)C5CCC43C)C2C1(C)O (centres undefined)	-11.5	
C=C1C[C@]23C[C@H]1CC[C@H]2[C@]1(C)CC[C@H](O)[C@@](C)(C(=O)O)[C@H]1[C@@H]3C(=O)O	0.167	
COC(=O)C(CC1(OC(=O)C(C)C)c2ccccc2N2C(=O)C(C)(C)N(O)C21)n1cnc2ccccc2c1=O (centres undefined)	-9.23	
C=C[C@H]1[C@H](O[C@@H]2O[C@H](CO)[C@@H](O)[C@H](OC(=O)/C=C/c3ccc(O)c(OC)c3)[C@H]2O)OC=C2C(=O)OCC[C@]21O	-3.81	
